Measured values reported in PubChem BioAssay (NCI).
The panel holds about 79,000 compounds, 15% with a hit somewhere; the sample as a whole holds those more often. Active and inactive are the calls of the source. Rule as the data show it: active = growth inhibition above about 70%; inactive = the rest.

How the values were obtained:
[1] = NCI Yeast Anticancer Drug Screen. Data for the wt1 strain (AID 149);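 also: 0% = growth of vehicle-treated wt1 cultures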; settings: S. cerevisiae wt1 strain (SPY 50644) growth inhibition, active compounds read high
How it was run: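 Each compound is tested on wt1 yeast and the loss of growth versus vehicle gives the inhibition value.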

[2] = NCI Yeast Anticancer Drug Screen. Data for the rad50EPP+ strain (AID 151);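 also: 0% = growth of vehicle-treated control cultures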; settings: S. cerevisiae rad50 mutant strain, active compounds read high
How it was run: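 rad50EPP+ yeast treated with test compounds. Readout: growth vs vehicle control.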

[3] = NCI Yeast Anticancer Drug Screen. Data for the rad50 strain (AID 155);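 also: 0% = growth of vehicle-only cultures of the same strain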; settings: S. cerevisiae rad50 strain growth inhibition, active compounds read high
How it was run: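 Vehicle-treated cultures provide the reference for the growth inhibition reported for compound-exposed, repair-deficient yeast.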

[4] = NCI Yeast Anticancer Drug Screen. Data for the mec2-1 strain (AID 157); settings: S. cerevisiae mec2-1 strain, active compounds read high
How it was run: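 Growth inhibition is read against vehicle-treated controls after compound exposure of the mec2-1 yeast strain, which is defective in DNA damage repair or cell cycle control.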

[5] = NCI Yeast Anticancer Drug Screen. Data for the rad14 strain (AID 159);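 also: 0% = growth of vehicle-treated control cultures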; settings: S. cerevisiae rad14 strain growth inhibition, active compounds read high
How it was run: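 Inhibition of growth is reported for a repair-deficient yeast mutant following compound treatment, calculated relative to cultures that received vehicle.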

[6] = NCI Yeast Anticancer Drug Screen. Data for the CLN2oe strain (AID 163);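 also: 0% = growth of vehicle-only control cultures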; settings: S. cerevisiae CLN2oe strain, active compounds read high
How it was run: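 Compound-treated yeast; growth vs vehicle ctrl = % inhibition. Genetically altered strain (cell-cycle control).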

[7] = NCI Yeast Anticancer Drug Screen. Data for the cln2 rad14 strain (AID 165);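 also: 0% = growth equal to vehicle treated cultures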; settings: S. cerevisiae cln2 rad14 strain, active compounds read high
How it was run: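 Growth inhibition, relative to vehicle-treated controls, is the read-out. The test organism is a yeast strain with defined genetic alterations, cln2 rad14.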

[8] = NCI Yeast Anticancer Drug Screen. Data for the bub3 strain (AID 167); settings: S. cerevisiae bub3 mutant strain, active compounds read high
How it was run: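 Mutant yeast screening strain plus compound; vehicle-treated cultures serve as the 0% inhibition reference.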

[9] = NCI Yeast Anticancer Drug Screen. Data for the mlh1 strain (AID 171);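 also: 0% = growth of vehicle-treated control cultures of the same strain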; settings: S. cerevisiae mlh1 strain growth inhibition, active compounds read high
How it was run: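 Compounds are applied to a genetically altered yeast strain, and its growth is compared with that of vehicle-treated cultures to give percent inhibition.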

[10] = NCI Yeast Anticancer Drug Screen. Data for the sgs1 strain (AID 173);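 also: 0% = growth of vehicle-only control cultures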; settings: S. cerevisiae sgs1 mutant, active compounds read high
How it was run: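 Compounds applied to genetically altered yeast; growth compared with vehicle-treated cultures to give % inhibition.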

[11] = NCI Yeast Anticancer Drug Screen. Data for the rad18 strain (AID 177); settings: S. cerevisiae rad18 mutant growth inhibition, active compounds read high
How it was run: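 Compounds are applied to a repair-deficient yeast strain, and growth is compared with that of vehicle-treated cultures to give percent inhibition.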

[12] = NCI Yeast Anticancer Drug Screen. Data for the mgt1 strain (AID 153); settings: S. cerevisiae mgt1 mutant growth inhibition, active compounds read high
How it was run: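 Growth inhibition relative to vehicle controls was scored for the mgt1 yeast strain after compound exposure.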

[13] = NCI Yeast Anticancer Drug Screen. Data for the sgs1 mgt1 strain (AID 161);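 also: 0% = growth of cultures given vehicle only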; settings: S. cerevisiae sgs1 mgt1 strain, active compounds read high
How it was run: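 Growth of a repair-deficient yeast mutant was monitored after compound treatment and expressed as inhibition relative to vehicle-treated cultures.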

[14] = NCI Yeast Anticancer Drug Screen. Data for the wt2 strain (AID 169); settings: S. cerevisiae wt2 strain growth inhibition, active compounds read high
How it was run: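 Compound exposure of yeast; growth compared with vehicle controls; inhibition reported.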

[15] = NCI Yeast Anticancer Drug Screen. Data for the mlh1 rad18 strain (AID 175); settings: S. cerevisiae mlh1 rad18 strain growth inhibition, active compounds read high
How it was run: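 Cells of a genetically altered yeast strain, deficient in DNA damage repair, were treated with compound. Their growth was then compared with that of vehicle-treated cultures to give inhibition.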

[16] = at 5.0 µM (retest, dose inferred, filed as 0.5)
[17] = at 50.0 µM (retest, dose inferred, filed as 5.0)

Measured: growth inhibition

BrC/C=C/C[P+](c1ccccc1)(c1ccccc1)c1ccccc1
active: [1]; at 11.0 µM 94% | [1]; at 33.0 µM 98% | [1]; at 100.0 µM 98% | [2]; at 100.0 µM 91% | [3]; [16] 79% | [3]; at 11.0 µM 93% | [3]; at 33.0 µM 98% | [3]; [17] 79% | [3]; at 50.0 µM 90% | [3]; at 100.0 µM 98% | [4]; at 11.0 µM 96% | [4]; at 33.0 µM 98% | [4]; at 50.0 µM 92.9% | [4]; at 100.0 µM 99% | [5]; at 11.0 µM 96% | [5]; at 33.0 µM 99% | [5]; at 100.0 µM 99% | [6]; at 11.0 µM 94% | [6]; at 33.0 µM 98% | [6]; at 100.0 µM 99% | [7]; at 50.0 µM 87.7% | [8]; at 11.0 µM 94% | [8]; at 33.0 µM 98% | [8]; at 50.0 µM 88.7% | [8]; at 100.0 µM 98% | [9]; at 11.0 µM 83% | [9]; at 33.0 µM 98% | [9]; at 100.0 µM 99% | [10]; at 11.0 µM 95% | [10]; at 33.0 µM 98% | [10]; at 100.0 µM 99% | [11]; at 11.0 µM 96% | [11]; at 33.0 µM 98% | [11]; at 100.0 µM 98%
inactive: [1]; at 1.2 µM 4% | [1]; at 3.7 µM 9% | [2]; at 1.2 µM -12% | [2]; at 3.7 µM -14% | [2]; at 11.0 µM -8% | [2]; at 33.0 µM 45% | [3]; at 1.2 µM 7% | [3]; at 3.7 µM 13% | [4]; at 1.2 µM 5% | [4]; at 3.7 µM 12% | [4]; [16] 23% | [4]; [17] 23% | [5]; at 1.2 µM 5% | [5]; at 3.7 µM 7% | [6]; at 1.2 µM -3% | [6]; at 3.7 µM 10% | [7]; [16] 47% | [7]; [17] 47% | [8]; at 1.2 µM -5% | [8]; at 3.7 µM -7% | [8]; [16] 18% | [8]; [17] 18% | [9]; at 1.2 µM -5% | [9]; at 3.7 µM 1% | [10]; at 1.2 µM 4% | [10]; at 3.7 µM 10% | [11]; at 1.2 µM 9% | [11]; at 3.7 µM 33%

N=C(N)c1ccc(N=Nc2c(O)ccc3c2[nH]c2ccccc23)cc1
active: [2]; at 33.0 µM 87% | [2]; at 100.0 µM 95% | [12]; at 33.0 µM 95% | [12]; at 100.0 µM 95% | [3]; at 11.0 µM 91% | [3]; at 33.0 µM 95% | [3]; [17] 98% | [3]; at 50.0 µM 97.8% | [3]; at 100.0 µM 95% | [4]; at 33.0 µM 95% | [4]; [17] 96% | [4]; at 50.0 µM 98.2% | [4]; at 100.0 µM 97% | [5]; at 11.0 µM 90% | [5]; at 33.0 µM 96% | [5]; at 100.0 µM 97% | [13]; [17] 97% | [13]; at 50.0 µM 96.8% | [6]; at 33.0 µM 93% | [6]; at 100.0 µM 94% | [7]; [17] 95% | [7]; at 50.0 µM 95.9% | [8]; at 11.0 µM 79% | [8]; at 33.0 µM 95% | [8]; [17] 97% | [8]; at 50.0 µM 98.2% | [8]; at 100.0 µM 93% | [14]; at 11.0 µM 84% | [14]; at 33.0 µM 95% | [14]; at 100.0 µM 97% | [9]; at 11.0 µM 71% | [9]; at 33.0 µM 92% | [9]; at 100.0 µM 96% | [10]; at 11.0 µM 92% | [10]; at 33.0 µM 96% | [10]; at 100.0 µM 96% | [15]; [17] 98% | [15]; at 50.0 µM 98.3% | [11]; at 11.0 µM 93% | [11]; at 33.0 µM 96% | [11]; at 100.0 µM 95%
inactive: [2]; at 1.2 µM 8% | [2]; at 3.7 µM 36% | [2]; at 11.0 µM 57% | [12]; at 1.2 µM -2% | [12]; at 3.7 µM 2% | [12]; at 11.0 µM 64% | [3]; at 1.2 µM -2% | [3]; at 3.7 µM 11% | [3]; [16] 57% | [4]; at 1.2 µM -3% | [4]; at 3.7 µM -1% | [4]; [16] 15% | [4]; at 11.0 µM 68% | [5]; at 1.2 µM -1% | [5]; at 3.7 µM 3% | [13]; [16] 17% | [6]; at 1.2 µM -3% | [6]; at 3.7 µM 5% | [6]; at 11.0 µM 41% | [7]; [16] -24% | [8]; at 1.2 µM -4% | [8]; at 3.7 µM -3% | [8]; [16] 19% | [14]; at 1.2 µM -3% | [14]; at 3.7 µM 5% | [9]; at 1.2 µM 1% | [9]; at 3.7 µM 2% | [10]; at 1.2 µM 0% | [10]; at 3.7 µM 21% | [15]; [16] 24% | [11]; at 1.2 µM -10% | [11]; at 3.7 µM 11%
